High-throughput results deposited in PubChem by National Center for Advancing Translational Sciences (NCATS).
Compounds with a hit are over-represented: about 1.5% of the library has one in this group of screens.
TrxR1 substrate – rat thioredoxin reductase 1 substrate activity | O89049 | purified TrxR1 substrate turnover, NADPH consumption readout | Potency, µM (titrated, usually from 114 µM) | 390,000 tested, 0.01% active | AID 588456; further: nearly all actives have a fitted effect of over 50% in size
Target sequence (O89049 whole entry, looked up): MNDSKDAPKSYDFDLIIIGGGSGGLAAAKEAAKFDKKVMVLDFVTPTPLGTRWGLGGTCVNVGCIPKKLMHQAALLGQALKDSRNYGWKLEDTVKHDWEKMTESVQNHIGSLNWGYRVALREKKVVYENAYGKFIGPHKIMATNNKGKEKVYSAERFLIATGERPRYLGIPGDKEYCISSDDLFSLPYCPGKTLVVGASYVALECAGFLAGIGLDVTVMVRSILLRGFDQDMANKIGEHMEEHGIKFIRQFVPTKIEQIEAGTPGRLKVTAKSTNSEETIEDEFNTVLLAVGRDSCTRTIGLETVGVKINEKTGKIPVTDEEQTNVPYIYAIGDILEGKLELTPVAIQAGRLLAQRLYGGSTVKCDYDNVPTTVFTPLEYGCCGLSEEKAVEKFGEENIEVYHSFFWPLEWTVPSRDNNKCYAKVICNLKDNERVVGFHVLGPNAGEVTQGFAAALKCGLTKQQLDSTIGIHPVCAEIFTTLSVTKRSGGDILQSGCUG
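Rat TrxR1, dispensed at 90 nM, was prereduced with 400 uM NADPH (final) for 5 min at ~22 deg C, then incubated with compound 15 min before 400 uM selenite. A first-read NADPH fluorescence drop versus no-compound background flagged substrates.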
TrxR1 inh – blocks rat thioredoxin reductase 1. recombinant rTrxR1, NADPH fluorescence consumption, selenite substrate. Potency, µM (top dose mostly 114 µM), usual class: inhibitors. 390,000 tested, 1% active. AID 588453; further: nearly all actives have a fitted effect of over 65% in size
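Rat TrxR1 (90 nM in the dispensed reagent) was pre-reduced with 400 uM NADPH for 5 min at room temperature, then incubated with compound for 15 min. After 400 uM selenite was added, NADPH fluorescence (Ex 340/Em 450 nm) was followed for 8 min.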
Six1-Eya2 blk – blocks human Six1 binding to Eya2; AID 651725; activity change, % (no concentration beside the values); Q15475+O00167; 360,000 tested, 0.56% active; AlphaScreen GST-Six1/His-Eya2 binding, biochemical; stronger effect = lower value; in the data active means activity change below about -65%; inconclusive means mostly about -30% to -63%
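Six1/Eya2 binding was read as AlphaScreen signal after compounds were pinned into GST-Six1 plus His-tagged Eya2 (5X stock 250/500 nM) in pH 8.0 Tris/NaCl/TCEP buffer, beads added, then incubated 1 h, 37 C, dark.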
CtBP-E1A inh – CtBP/E1A binding inhibition | AlphaScreen GST-E1A/His-CtBP binding, 1536-well; stronger effect = lower value | activity change, % (concentration not given with the values) | 340,000 tested, 0.49% active | AID 651724; in the data active means activity change below about -65%; inconclusive means mostly about -30% to -63%
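Steps: dispense buffer (Tris pH 8.0, NaCl 300 mM, TCEP 1 mM, BSA, Tween 20); add 5X protein mix (GST-E1A, His-CtBP, 125 nM each); pin 23 nL compound; 2 h at 37 °C, dark; add 5X beads (50 ug/mL); 1 h; read.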
GALK inhibitor – galactokinase (human) inhibition; P51570; Purified GALK, Kinase-Glo residual ATP luminescence; Potency, µM (series often up to 57.5 µM), hits mostly inhibitors; 270,000 tested, 0.007% active; AID 1868
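Quantitative HTS: GALK 5 nM, ATP 35 uM, galactose 100 uM, 1 h room temperature, then luciferase-based ATP detection.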
Eya2 phos inh – inhibitors of human Eya2 phosphatase activity | recombinant Eya2, OMFP fluorescence dephosphorylation (OMFP is methylfluorescein phosphate) | Potency, µM (highest dose often 76.9 µM), actives largely listed as inhibitors | 330,000 tested, 0.006% active
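Eya2 (0.2 uM) preincubated 10 min at ambient with compound, then OMFP substrate added at 50 uM; 10 min reaction in 50 mM HEPES pH 7.5, 50 mM NaCl, 5 uM MgCl2, 0.05% BSA, 1 mM DTT. Fluorescence read at Ex 485/Em 525 nm.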
Large screens that a line does not name were inactive. Unless noted, the call rests on the fitted dose curve; in most records, active means well fitted curve in the direction sought with a large enough effect; inconclusive means small, poorly fitted or top-dose-only effect, or another doubt; inactive means no such curve, though single readings can be large; an effect the other way counts as inactive or inconclusive.

CCCc1cc(CN2CCOCC2)c(O)c(CN2CCOCC2)c1O	TrxR1 inh 1.6µM (no result: GALK inhibitor, Eya2 phos inh)
CC(C)NC(=O)c1cc(-c2ccco2)nn1-c1ccc(Cl)cc1	TrxR1 inh 20µM
COc1ccc(C(=O)Nn2c(SCC(=O)NC3CCCCC3)nc3ccccc3c2=O)cc1	none
Cc1cccc(C)c1Nc1c(-c2ccccc2Cl)nc2cnccn12	none (no result: Six1-Eya2 blk, CtBP-E1A inh, GALK inhibitor, Eya2 phos inh)
C#CCOCCOCCOCCNc1nc(N2CCN(C(=O)[C@H](CCCCN)n3cc([C@@H](N)C(C)CC)nn3)CC2)nc(N2CCN(C(=O)[C@H](Cc3cc4ccccc4[nH]3)n3cc([C@@H](N)CC(C)C)nn3)CC2)n1 (stereo not given in full)	TrxR1 inh 25.1µM
Cc1nn(Cc2ccc(C(=O)NC(C)(C)C)o2)c(C)c1Br	TrxR1 inh inconclusive
NC(=O)c1ccsc1NC(=O)CCS(=O)(=O)c1ccccc1	none
CCCCn1c(SCC(=O)c2ccc3c(c2)OCCO3)nnc1-c1ccco1	TrxR1 inh 7.1µM
CCCCC(=O)NC(=S)Nc1cccc(NC(=O)c2ccccc2)c1	none
O=C(NC(=S)Nc1ccc(F)cc1)c1ccc2c(c1)OCCO2	TrxR1 inh inconclusive
COc1ccc(-c2nn3c(-c4ccc(C)cc4)nnc3c3ccccc23)cc1	none (no result: Six1-Eya2 blk, CtBP-E1A inh, GALK inhibitor, Eya2 phos inh)
O=C(CCS(=O)(=O)c1ccccc1)N(CCCN1CCOCC1)c1nc2ccccc2s1	TrxR1 inh 14µM (no result: GALK inhibitor)
COc1ccc(NC(=S)NC(=O)c2ccc3c(c2)OCCO3)cc1	TrxR1 inh 3.5µM, CtBP-E1A inh inconclusive (no result: GALK inhibitor)
C#CCOCCOCCOCCNc1nc(N2CCN(C(=O)[C@H](CCCCN)n3cc(C(N)[C@H](C)CC)nn3)CC2)nc(N2CCN(C(=O)[C@H](CCC(=O)O)n3cc(C(N)[C@H](C)CC)nn3)CC2)n1 (stereo not given in full)	TrxR1 inh 56.2µM
COc1cc(C(=O)Nc2ccc(OCc3cc(=O)n4cccc(C)c4n3)cc2)cc(OC)c1OC	none (no result: Six1-Eya2 blk, CtBP-E1A inh, GALK inhibitor, Eya2 phos inh)
Cc1cc(C)n2nc3nc(N4CCCCC4)nc(-c4ccco4)c3c2n1	TrxR1 inh 10µM
C#CCOCCOCCOCCNc1nc(N2CCN(C(=O)[C@H]([C@@H](C)CC)n3cc([C@@H](N)CC(C)C)nn3)CC2)nc(N2CCN(C(=O)[C@H](CCCCN)n3cc([C@@H](N)C(C)CC)nn3)CC2)n1 (stereo not given in full)	Eya2 phos inh inconclusive
O=C(NC(=S)Nc1ccc2c(c1)OCCO2)c1ccccc1	TrxR1 inh 7.1µM
N#Cc1ccsc1NC(=O)COC(=O)CCS(=O)(=O)c1ccccc1	none (no result: GALK inhibitor)
CC(=O)OC1(C(C)=O)CCC2C3CC(C(F)(F)F)C4=CC(=O)CCC4(C)C3CCC21C (stereo not given)	TrxR1 inh 16µM (no result: GALK inhibitor, Eya2 phos inh)
O=C(CN1CC(c2ccccc2)CC1=O)N/N=C/c1cc(Br)ccc1O (stereo not given)	Six1-Eya2 blk -84, CtBP-E1A inh -90
CN(C)c1oc(-c2ccc(COc3ccccc3)o2)nc1C#N	none (no result: Six1-Eya2 blk, CtBP-E1A inh, GALK inhibitor, Eya2 phos inh)
COc1ccc(-c2nc3cc(C(C)C)ccc3o2)cc1NC(=O)c1ccc(C)c(Cl)c1	none (no result: Six1-Eya2 blk, CtBP-E1A inh, GALK inhibitor, Eya2 phos inh)
CCCC(=O)C1=C(c2ccccc2)C(C#N)(C#N)C(C#N)=C1N	TrxR1 inh 13µM
O=C(N/N=C/c1ccc(N2CCOCC2)o1)c1cccc(C(F)(F)F)c1	TrxR1 inh 7.1µM
O=C(N/N=C/c1ccc(N2CCOCC2)o1)c1ccccc1[N+](=O)[O-]	TrxR1 inh 8.9µM
C/C=C/C=C/C(=O)N1CC2(CC(c3cccc(NC(=O)CCCCC)c3)=NO2)C[C@H]1C(N)=O (stereo not given in full)	TrxR1 inh 28µM
COc1cccc(/C=N/n2c(-c3cc(C)[nH]n3)n[nH]c2=S)c1O	Six1-Eya2 blk -68.2, CtBP-E1A inh -81.2
CCOc1ccccc1Nc1nnc(-c2cc3cc(OC)ccc3oc2=O)s1	none (no result: Six1-Eya2 blk, CtBP-E1A inh, GALK inhibitor, Eya2 phos inh)
Nc1nc(NCc2ccccc2Cl)c2[nH]cnc2n1	none (no result: Six1-Eya2 blk, CtBP-E1A inh, GALK inhibitor, Eya2 phos inh)
CCCC(=O)NC(=S)Nc1cccc(NC(=O)c2ccccc2)c1	TrxR1 inh 22µM
N#Cc1ccsc1NC(=O)CCS(=O)(=O)c1ccccc1	TrxR1 inh 3.2µM
C#CCOCCOCCOCCNc1nc(N2CCN(C(=O)[C@H](CCCCN)n3cc([C@@H](N)[C@H](C)CC)nn3)CC2)nc(N2CCN(C(=O)[C@H](CCC(=O)O)n3cc([C@@H](N)CCCCN)nn3)CC2)n1	TrxR1 inh inconclusive (no result: GALK inhibitor)
CCC(=O)N1CCc2cc(S(=O)(=O)NCCC(=O)Nc3ccc(CC)cc3)ccc21	none (no result: Six1-Eya2 blk, CtBP-E1A inh, GALK inhibitor, Eya2 phos inh)
Cc1ccc(CN2CCCn3nc(C(=O)NCc4ccc(N(C)C)cc4)cc3C2=O)cc1	none (no result: Six1-Eya2 blk, CtBP-E1A inh, GALK inhibitor, Eya2 phos inh)
